Our source for the outcome and AC50 values is PubChem BioAssay (EPA / NIEHS).

Assay [1] can be described thus: ATG_TAL_CIS: Attagene CIS-FACTORIAL HepG2 Assay for human TAL Basal Promoter (AID 2282966; active = hit-call score of the fitted dose curve at least 0.9, where 1 is the maximum; inactive = score below 0.9;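 note: background control endpoint measuring basal TAL promoter reporter mRNA not a specific factor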). The note with it: HepG2 Attagene cis-factorial TAL promoter reporter; actives raise or lower the signal. A digest of the protocol: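 Human hepatoma HepG2 cells, transfected with promoter-regulated reporter units, were treated 24 h. Reporter transcript levels, measured through RT-PCR and capillary electrophoresis, were fitted for gain or loss relative to DMSO.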

The nature of assay [2]: ATG_TGFb_CIS: Attagene CIS-FACTORIAL HepG2 Assay for human Transforming Growth Factor (TGF) (AID 2282967; active = hit-call score of the fitted dose curve at least 0.9, where 1 is the maximum; inactive = score below 0.9). The following applies: HepG2 Attagene CIS TGFb reporter, mRNA transcription; actives raise or lower the signal. In short, it runs like this: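 Endogenous TGFB1-linked transcription factor activity read as reporter mRNA via RT-PCR and capillary electrophoresis, 24 h after dosing transiently transfected HepG2 cells. Gain or loss of signal fitted relative to DMSO.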

Assay [3] can be described thus: ATG_VDRE_CIS: Attagene CIS-FACTORIAL HepG2 Assay for human Vitamin D Receptor Element (VDRE) (AID 2282968; active = hit-call score of the fitted dose curve at least 0.9, where 1 is the maximum; inactive = score below 0.9). The note with it: HepG2 VDRE cis-reporter transcription, actives raise or lower the signal. In short, it runs like this:
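Steps: transfect HepG2 with multiple reporter transcription units; dose chemicals 24 h; isolate RNA; RT-PCR; label with 6-FAM primer extension; HpaI digest; capillary electrophoresis. Curves fitted both directions against DMSO.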

Assay [4] concerns the target Estrogen receptor (Homo sapiens) (UniProt P03372). The experiment in a line: ATG_ERa_TRANS: Attagene TRANS-FACTORIAL HepG2 Assay for human Estrogen Receptor alpha (ERa) (AID 2282970). The note with it: HepG2 Attagene TRANS ERa GAL4 reporter, mRNA. A digest of the protocol:
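Signal derives from fluorescence of labelled reporter PCR fragments separated by capillary electrophoresis. HepG2 cells transiently carrying multiple GAL4-UAS reporter units were treated 24 hours, and induction above DMSO baseline was fitted as activity.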

For assay [5], the target named is X-box-binding protein 1 (Homo sapiens) (UniProt P17861). The experiment in a line: ATG_Xbp1_CIS: Attagene CIS-FACTORIAL HepG2 Assay for human X-box Binding Protein 1 (XBP1) (AID 2282972; active = hit-call score of the fitted dose curve at least 0.9, where 1 is the maximum; inactive = score below 0.9). The note with it: HepG2 XBP1 cis-element reporter, Attagene multiplex; actives raise or lower the signal. In short, it runs like this:
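Reporter transcripts were quantified by RT-PCR with fluorescent primer extension and capillary electrophoresis after 24 h chemical exposure. Cells: transiently transfected HepG2 carrying cis-regulated reporter constructs; data fitted bidirectionally relative to DMSO.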

The target in assay [6] is Hepatocyte nuclear factor 4-alpha (Homo sapiens) (UniProt P41235). Put plainly: ATG_HNF4a_TRANS: Attagene TRANS-FACTORIAL HepG2 Assay for human Hepatocyte Nuclear Factor 4 alpha (HNF4a) (AID 2282982). The following applies: HepG2 HNF4a transactivation reporter, mRNA readout. In short, it runs like this:
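In this trans-factorial format, a chimeric HNF4a-GAL4 fusion drives a GAL4-UAS reporter in transfected HepG2 liver cells. After 24 h treatment, reporter mRNA induction is measured by RT-PCR with capillary electrophoresis, relative to DMSO.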

Assay [7] can be described thus: ATG_M_06_TRANS: Attagene TRANS-FACTORIAL HepG2 Assay for M06 Transcription Factor (Internal Marker) (AID 2282983).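 For AC50: potency for rise in reporter mRNA above DMSO baseline.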 The note with it: HepG2 Attagene TRANS M06 internal marker reporter. In short, it runs like this: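 Multi-reporter-transfected HepG2, 24 h treatment; reporter transcripts quantified via RT-PCR, primer-extension labelling and CE. DMSO-normalized gain-of-signal fit.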

Assay [8] can be described thus: ATG_M_32_TRANS: Attagene TRANS-FACTORIAL HepG2 Assay for M32 Transcription Factor (Internal Marker) (AID 2282984). The following applies: HepG2 Attagene TRANS M32 internal marker reporter. In short, it runs like this:
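After 24 h dosing of transfected HepG2 cells, total RNA was reverse-transcribed, reporter sequences PCR-amplified, 6-FAM labelled by primer extension and HpaI-digested before capillary electrophoresis. Signal increase over DMSO was fitted.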

Assay [9] addresses Nuclear receptor subfamily 4 group A member 2 (Homo sapiens) (UniProt P43354). The experiment in a line: ATG_NURR1_TRANS: Attagene TRANS-FACTORIAL HepG2 Assay for human Nuclear Receptor Related Protein 1 (NURR1) (AID 2282985). The note with it: HepG2 Attagene TRANS reporter, mRNA readout. A digest of the protocol: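 Chimeric NR-Gal4 fusion activity measured in HepG2 after 24 h treatment. Reporter transcripts detected by RT-PCR and capillary electrophoresis fluorescence; positive-direction curve fitting against DMSO.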

In assay [10] the target is Transcriptional activator Myb (Homo sapiens) (UniProt P10242). Put plainly: ATG_Myb_CIS: Attagene CIS-FACTORIAL HepG2 Assay for human Myeloblastosis (Myb) Proto-Oncogene Transcription Factor (AID 2282986; active = hit-call score of the fitted dose curve at least 0.9, where 1 is the maximum; inactive = score below 0.9). The following applies: HepG2 Attagene CIS-FACTORIAL Myb reporter transcription; actives raise or lower the signal. A digest of the protocol:
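In this HepG2 transient-transfection format, cis-regulated reporter mRNA is quantified 24 h post-dosing by RT-PCR with capillary electrophoresis, fitted bidirectionally to DMSO baseline.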

Assay [11] has as its target Steroid hormone receptor ERR1 (Homo sapiens) (UniProt P11474). The experiment in a line: ATG_ERRa_TRANS: Attagene TRANS-FACTORIAL HepG2 Assay for human Estrogen-Related Receptor alpha (ERRa) (AID 2282971). The note with it: HepG2 Attagene TRANS reporter, ERRa transactivation. A digest of the protocol:
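Signal gain relative to DMSO for an ERRa-Gal4 chimeric receptor, read as reporter mRNA by RT-PCR/capillary electrophoresis. Human HepG2 liver cells, transient multiplex reporter transfection, 24 h chemical exposure.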

The nature of assay [12]: ATG_M_19_TRANS: Attagene TRANS-FACTORIAL HepG2 Assay for M19 Transcription Factor (Internal Marker) (AID 2282974). The following applies: HepG2 Attagene TRANS-FACTORIAL M19 internal marker reporter. In short, it runs like this: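 Using RT-PCR and capillary electrophoresis, reporter mRNA from transiently transfected human HepG2 cells was quantified following 24 h exposure; activity was fitted in the positive direction against DMSO.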

Assay [13] can be described thus: ATG_GAL4_TRANS: Attagene TRANS-FACTORIAL HepG2 Assay for GAL4 (Internal Marker) (AID 2282976). The note with it: HepG2 Attagene TRANS GAL4 internal marker reporter. In short, it runs like this: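 Liver HepG2 line bearing multiplexed GAL4-UAS reporter constructs; 24 h chemical treatment. Transcripts were quantified as fluorescent fragments on capillary electrophoresis after RT-PCR and HpaI cut, with activity fitted upward from DMSO.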

In assay [14] the target is Estrogen-related receptor gamma (Homo sapiens) (UniProt P62508). Put plainly: ATG_ERRg_TRANS: Attagene TRANS-FACTORIAL HepG2 Assay for human Estrogen-Related Receptor gamma (ERRg) (AID 2282977).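 Note: hits increase reporter signal over DMSO so potencies reflect activators.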 The note with it: HepG2 Attagene TRANS reporter, ERRg transactivation. In short, it runs like this:
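Exogenous NR-Gal4 chimera activity measured as reporter transcript induction after 24 h in transiently transfected HepG2 cells. RNA reverse-transcribed, PCR-amplified, 6-FAM-labelled and resolved by capillary electrophoresis; increase over DMSO baseline.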

Assay [15] has as its target Bile acid receptor (Homo sapiens) (UniProt Q96RI1). Put plainly: ATG_FXR_TRANS: Attagene TRANS-FACTORIAL HepG2 Assay for Farnesoid X Receptor (FXR) (AID 2282979).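 Note: hits raise reporter mRNA above DMSO so AC50 marks FXR activation.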 The note with it: HepG2 Attagene TRANS FXR-GAL4 reporter transcription. A digest of the protocol:
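After 24 h chemical treatment of transfected HepG2 cells, GAL4-UAS reporter transcripts driven by an exogenous FXR-GAL4 fusion were measured by RT-PCR and capillary electrophoresis. Increases over DMSO were fitted.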

Assay [16] deals with Oxysterols receptor LXR-alpha (Homo sapiens) (UniProt Q13133). Put plainly: ATG_LXRa_TRANS: Attagene TRANS-FACTORIAL HepG2 Assay for human Liver X Receptor alpha (LXRa) (AID 2282980). The following applies: HepG2 Attagene TRANS reporter, LXRa transactivation. In short, it runs like this: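 In this multiplexed TRANS system, compounds act on HepG2 cells carrying GAL4-UAS reporter units and a receptor-GAL4 fusion for 24 h. Induced reporter RNA is amplified, fluorescently labelled and sized by capillary electrophoresis, with DMSO as baseline.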

In assay [17] the target is Oxysterols receptor LXR-beta (Homo sapiens) (UniProt P55055). The experiment in a line: ATG_LXRb_TRANS: Attagene TRANS-FACTORIAL HepG2 Assay for human Liver X Receptor beta (LXRb) (AID 2282981). The following applies: HepG2 Attagene TRANS GAL4-LXRb reporter, mRNA. In short, it runs like this: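 Measures induction of a Gal4-driven reporter transcript in HepG2 cells expressing an exogenous LXRb-Gal4 fusion. Cells are exposed to compound for 24 h before RNA isolation and RT-PCR with capillary electrophoresis detection.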

Assay [18] has as its target Glucocorticoid receptor (Homo sapiens) (UniProt P04150). The experiment in a line: ATG_GR_TRANS: Attagene TRANS-FACTORIAL HepG2 Assay for human Glucocorticoid Receptor (GR) (AID 2282978).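 Note: activators score as hits since higher reporter transcript over DMSO is fitted.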 The note with it: HepG2 Attagene TRANS GR reporter, mRNA transcription. A digest of the protocol: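 Exogenous NR-GAL4 fusion activity was assessed through induced GAL4-UAS reporter transcripts in transfected human HepG2 cells, quantified after 24 h by RT-PCR and fluorescent capillary electrophoresis with DMSO as baseline.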

Assay [19] deals with Androgen receptor (Homo sapiens) (UniProt P10275). Put plainly: ATG_AR_TRANS: Attagene TRANS-FACTORIAL HepG2 Assay for human Androgen Receptor (AR) (AID 2282973). The following applies: HepG2 Attagene TRANS-FACTORIAL AR reporter transcription. In short, it runs like this: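 Chimeric nuclear receptor–Gal4 activity was assessed in human HepG2 hepatocytes after 24 h chemical dosing. Induced reporter mRNA was detected via labelled RT-PCR fragments on capillary electrophoresis, and gain of signal was analysed against DMSO.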

Inconclusive results are not listed. Activity calls are given as the source filed them. Rule for the calls, unless noted: active = hit-call score of the fitted dose curve at least 0.9, where 1 is the maximum; inconclusive = response in the unintended direction; inactive = score below 0.9.

Nuclear receptor subfamily 4 group A member 2 (Homo sapiens), sequence (P43354 whole entry, looked up, the tested form may be a part): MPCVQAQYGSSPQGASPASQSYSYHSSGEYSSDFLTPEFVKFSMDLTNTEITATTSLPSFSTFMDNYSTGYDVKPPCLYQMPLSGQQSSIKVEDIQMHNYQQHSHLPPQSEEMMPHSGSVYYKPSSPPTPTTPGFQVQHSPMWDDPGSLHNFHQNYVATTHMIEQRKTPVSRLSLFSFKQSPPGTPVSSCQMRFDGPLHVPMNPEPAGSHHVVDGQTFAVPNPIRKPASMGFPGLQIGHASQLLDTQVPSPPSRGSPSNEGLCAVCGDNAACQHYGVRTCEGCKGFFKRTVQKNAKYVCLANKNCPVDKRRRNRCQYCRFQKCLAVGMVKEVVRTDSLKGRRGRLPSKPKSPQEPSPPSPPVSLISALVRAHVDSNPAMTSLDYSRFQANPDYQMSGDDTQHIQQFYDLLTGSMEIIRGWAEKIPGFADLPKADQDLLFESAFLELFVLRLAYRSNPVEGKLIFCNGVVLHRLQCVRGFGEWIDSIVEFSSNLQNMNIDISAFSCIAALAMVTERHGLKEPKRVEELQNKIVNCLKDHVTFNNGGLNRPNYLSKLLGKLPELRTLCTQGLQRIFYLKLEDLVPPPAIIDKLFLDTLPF
Estrogen receptor (Homo sapiens), sequence (P03372 whole entry, looked up, the tested form may be a part): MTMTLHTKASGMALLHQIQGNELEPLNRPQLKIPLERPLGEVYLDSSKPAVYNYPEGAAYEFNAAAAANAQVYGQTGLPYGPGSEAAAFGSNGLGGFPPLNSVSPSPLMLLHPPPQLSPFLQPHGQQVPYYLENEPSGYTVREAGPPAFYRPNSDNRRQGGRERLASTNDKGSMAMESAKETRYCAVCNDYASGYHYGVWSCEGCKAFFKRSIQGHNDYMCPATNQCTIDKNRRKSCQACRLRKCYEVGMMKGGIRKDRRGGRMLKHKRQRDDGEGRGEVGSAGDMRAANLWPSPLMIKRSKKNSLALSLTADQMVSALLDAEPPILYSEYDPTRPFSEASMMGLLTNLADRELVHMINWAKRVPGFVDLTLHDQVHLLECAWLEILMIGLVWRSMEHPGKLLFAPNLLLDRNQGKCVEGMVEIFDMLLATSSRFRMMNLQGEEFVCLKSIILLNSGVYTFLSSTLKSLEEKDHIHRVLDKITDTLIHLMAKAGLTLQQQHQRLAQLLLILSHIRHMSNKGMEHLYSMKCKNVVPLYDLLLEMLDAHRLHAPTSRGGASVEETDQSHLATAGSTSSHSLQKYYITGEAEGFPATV
Estrogen-related receptor gamma (Homo sapiens), sequence (P62508 whole entry, looked up, the tested form may be a part): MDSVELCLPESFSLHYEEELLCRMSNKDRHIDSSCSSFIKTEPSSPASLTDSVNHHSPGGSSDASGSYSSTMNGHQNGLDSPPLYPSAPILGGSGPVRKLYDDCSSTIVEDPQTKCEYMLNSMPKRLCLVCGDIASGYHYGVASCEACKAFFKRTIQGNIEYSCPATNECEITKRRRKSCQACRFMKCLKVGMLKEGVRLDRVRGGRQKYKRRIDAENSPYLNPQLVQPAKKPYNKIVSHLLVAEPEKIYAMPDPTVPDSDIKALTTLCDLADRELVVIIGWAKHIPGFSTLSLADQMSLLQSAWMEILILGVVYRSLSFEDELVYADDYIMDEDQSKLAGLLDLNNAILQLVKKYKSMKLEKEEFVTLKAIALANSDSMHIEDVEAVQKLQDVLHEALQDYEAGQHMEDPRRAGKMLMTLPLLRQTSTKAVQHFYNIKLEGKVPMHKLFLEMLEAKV
Transcriptional activator Myb (Homo sapiens), sequence (P10242 whole entry, looked up): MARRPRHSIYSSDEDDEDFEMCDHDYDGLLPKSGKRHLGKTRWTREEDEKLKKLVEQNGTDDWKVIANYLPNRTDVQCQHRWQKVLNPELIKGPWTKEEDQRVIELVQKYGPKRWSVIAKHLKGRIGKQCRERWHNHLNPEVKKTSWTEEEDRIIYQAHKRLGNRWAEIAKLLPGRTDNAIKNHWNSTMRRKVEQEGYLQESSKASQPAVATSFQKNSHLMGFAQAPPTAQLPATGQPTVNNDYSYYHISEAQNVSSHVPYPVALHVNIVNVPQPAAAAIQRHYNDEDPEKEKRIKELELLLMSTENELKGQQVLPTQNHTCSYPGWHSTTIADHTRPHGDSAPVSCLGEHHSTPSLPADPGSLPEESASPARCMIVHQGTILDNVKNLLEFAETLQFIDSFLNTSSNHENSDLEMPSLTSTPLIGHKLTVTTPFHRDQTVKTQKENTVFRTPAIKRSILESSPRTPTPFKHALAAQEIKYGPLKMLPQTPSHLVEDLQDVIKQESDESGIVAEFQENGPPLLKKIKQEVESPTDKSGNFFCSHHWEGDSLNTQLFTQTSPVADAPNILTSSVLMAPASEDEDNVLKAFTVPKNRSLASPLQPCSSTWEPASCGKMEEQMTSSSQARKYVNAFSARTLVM
Oxysterols receptor LXR-alpha (Homo sapiens), sequence (Q13133 whole entry, looked up, the tested form may be a part): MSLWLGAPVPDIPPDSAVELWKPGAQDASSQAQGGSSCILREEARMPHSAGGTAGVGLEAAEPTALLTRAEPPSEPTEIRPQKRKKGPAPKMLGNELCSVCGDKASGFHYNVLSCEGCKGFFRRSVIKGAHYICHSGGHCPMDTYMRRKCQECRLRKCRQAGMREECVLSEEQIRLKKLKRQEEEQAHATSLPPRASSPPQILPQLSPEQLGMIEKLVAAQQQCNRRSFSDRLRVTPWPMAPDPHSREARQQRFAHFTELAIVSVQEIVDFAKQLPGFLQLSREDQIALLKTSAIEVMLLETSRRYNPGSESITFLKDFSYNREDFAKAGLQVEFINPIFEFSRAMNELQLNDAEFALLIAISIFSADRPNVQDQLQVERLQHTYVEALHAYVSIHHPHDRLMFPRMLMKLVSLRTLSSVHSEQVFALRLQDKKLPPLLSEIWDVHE
Hepatocyte nuclear factor 4-alpha (Homo sapiens), sequence (P41235 whole entry, looked up, the tested form may be a part): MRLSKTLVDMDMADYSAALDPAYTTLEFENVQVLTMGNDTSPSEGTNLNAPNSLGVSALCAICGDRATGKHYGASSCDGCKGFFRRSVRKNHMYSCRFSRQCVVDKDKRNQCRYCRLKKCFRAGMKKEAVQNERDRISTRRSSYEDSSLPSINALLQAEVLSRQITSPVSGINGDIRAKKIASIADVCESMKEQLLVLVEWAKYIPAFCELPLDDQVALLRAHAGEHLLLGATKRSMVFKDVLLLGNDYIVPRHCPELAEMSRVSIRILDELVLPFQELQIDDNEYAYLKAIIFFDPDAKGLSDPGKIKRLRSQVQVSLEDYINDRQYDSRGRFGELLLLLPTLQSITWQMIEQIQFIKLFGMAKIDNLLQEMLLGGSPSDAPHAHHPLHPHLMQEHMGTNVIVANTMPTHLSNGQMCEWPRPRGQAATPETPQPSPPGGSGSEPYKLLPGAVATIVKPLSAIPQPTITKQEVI
Steroid hormone receptor ERR1 (Homo sapiens), sequence (P11474 whole entry, looked up, the tested form may be a part): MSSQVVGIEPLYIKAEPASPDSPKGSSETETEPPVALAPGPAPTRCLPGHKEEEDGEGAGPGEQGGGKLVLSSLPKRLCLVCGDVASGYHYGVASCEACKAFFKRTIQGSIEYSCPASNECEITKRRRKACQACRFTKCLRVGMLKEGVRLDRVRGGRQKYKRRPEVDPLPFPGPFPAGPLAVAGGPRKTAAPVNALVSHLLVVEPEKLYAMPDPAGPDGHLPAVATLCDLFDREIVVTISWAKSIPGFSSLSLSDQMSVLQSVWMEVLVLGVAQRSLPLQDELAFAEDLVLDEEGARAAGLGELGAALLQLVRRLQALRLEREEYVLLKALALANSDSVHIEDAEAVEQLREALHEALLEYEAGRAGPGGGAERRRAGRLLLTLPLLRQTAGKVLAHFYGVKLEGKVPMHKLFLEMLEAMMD
X-box-binding protein 1 (Homo sapiens), sequence (P17861 whole entry, looked up): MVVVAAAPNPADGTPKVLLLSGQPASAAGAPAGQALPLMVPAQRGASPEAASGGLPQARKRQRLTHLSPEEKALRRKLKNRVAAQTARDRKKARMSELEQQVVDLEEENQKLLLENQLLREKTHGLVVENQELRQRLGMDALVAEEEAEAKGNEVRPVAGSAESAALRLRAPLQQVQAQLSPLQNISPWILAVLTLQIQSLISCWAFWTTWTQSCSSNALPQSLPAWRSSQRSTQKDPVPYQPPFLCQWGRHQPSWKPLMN
Bile acid receptor (Homo sapiens), sequence (Q96RI1 whole entry, looked up, the tested form may be a part): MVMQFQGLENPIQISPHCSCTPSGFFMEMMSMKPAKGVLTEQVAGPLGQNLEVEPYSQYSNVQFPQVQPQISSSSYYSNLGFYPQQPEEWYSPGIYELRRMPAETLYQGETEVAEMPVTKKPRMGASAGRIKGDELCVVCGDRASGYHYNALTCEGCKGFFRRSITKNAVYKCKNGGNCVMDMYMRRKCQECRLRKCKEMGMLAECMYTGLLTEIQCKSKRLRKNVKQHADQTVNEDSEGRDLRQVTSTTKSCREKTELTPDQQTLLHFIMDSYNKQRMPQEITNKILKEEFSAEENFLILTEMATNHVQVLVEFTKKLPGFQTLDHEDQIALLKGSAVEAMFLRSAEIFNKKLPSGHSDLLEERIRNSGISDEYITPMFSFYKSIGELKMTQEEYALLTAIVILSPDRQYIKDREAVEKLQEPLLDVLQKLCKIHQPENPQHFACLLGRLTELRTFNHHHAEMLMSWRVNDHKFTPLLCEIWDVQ
Oxysterols receptor LXR-beta (Homo sapiens), sequence (P55055 whole entry, looked up, the tested form may be a part): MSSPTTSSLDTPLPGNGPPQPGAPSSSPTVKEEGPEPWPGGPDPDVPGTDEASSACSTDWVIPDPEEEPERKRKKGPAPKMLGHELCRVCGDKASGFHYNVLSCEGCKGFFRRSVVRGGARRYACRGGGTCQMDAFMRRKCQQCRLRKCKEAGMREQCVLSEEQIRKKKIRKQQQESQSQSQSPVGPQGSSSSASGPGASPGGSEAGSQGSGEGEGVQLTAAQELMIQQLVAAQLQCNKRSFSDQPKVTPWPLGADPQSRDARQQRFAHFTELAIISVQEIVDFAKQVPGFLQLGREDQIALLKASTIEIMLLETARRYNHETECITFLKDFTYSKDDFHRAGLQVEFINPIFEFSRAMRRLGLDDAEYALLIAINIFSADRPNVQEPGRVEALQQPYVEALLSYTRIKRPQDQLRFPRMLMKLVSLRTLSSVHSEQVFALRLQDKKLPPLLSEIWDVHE

On to `CCCCCCCCC(=O)NCc1ccc(O)c(OC)c1`, for which the result in [1], in [2], in assay [3], in assay [4], in [5] and in assay [6] was inactive. Moreover, the call in assay [7], in assay [8], in [9] and in [10] was inactive.
With `CN(C)P(=O)(N(C)C)N(C)C`, the compound was classed as inactive in assay [1], in assay [2], in assay [3], in [4], in [11] and in assay [5]. The compound was called inactive in assay [12], in assay [13], in [14], in assay [15], in assay [16] and in [17]. Besides, the compound was classed as inactive in assay [6], in assay [7], in assay [8] and in assay [10].
With `CC(=O)C=C(C)C`, the compound was called inactive in [1], in [2], in assay [3], in assay [4], in assay [11] and in assay [5]. For the same compound, the outcome in assay [14], in assay [18], in assay [7], in assay [8], in assay [9] and in assay [10] was inactive.
For the compound `O=C1C(Cl)=C(Cl)C(=O)c2ccccc21`, the outcome in assay [1], in assay [2], in assay [3], in [4], in assay [11] and in [5] was inactive. Moreover, the result in [12], in assay [14], in [16], in assay [7], in assay [8] and in assay [9] was inactive. The compound was classed as inactive in assay [10].
On to `O=C(O)C(Cl)(Cl)Cl`, for which the compound was called inactive in assay [1], in assay [2], in [3], in assay [5], in assay [12] and in [13]. Also, the call in assay [16], in [6], in assay [7], in assay [8], in assay [9] and in [10] was inactive.
With `O=C(Cl)c1ccc(Cl)cc1`, the compound was called inactive in assay [1], in assay [2], in assay [3], in assay [4], in assay [5] and in assay [12]. The compound was classed as inactive in [15], in assay [16], in [7], in assay [8] and in assay [10].
For `Cn1sc(Cl)cc1=O`, the outcome in assay [1], in [2], in assay [3], in [4], in [5] and in [7] was inactive. Besides, the outcome in [8] and in assay [10] was inactive.
For the compound `CC1(C)Cc2cccc(O)c2O1`, the outcome in [1], in assay [2], in assay [3], in assay [4], in assay [5] and in [16] was inactive. Moreover, the outcome in assay [6], in [7], in [9] and in assay [10] was inactive.
Regarding `C=CC#N`, the outcome in assay [1], in assay [2], in assay [3], in [11], in [5] and in assay [12] was inactive. In addition, the result in assay [13], in assay [16], in [8], in [9] and in assay [10] was inactive.
For `Nc1ccc(Cl)cc1C(=O)c1ccccc1`, the call in assay [1], in assay [2], in assay [11], in assay [5], in [12] and in assay [13] was inactive. In addition, the outcome in assay [15], in [8] and in assay [10] was inactive. The AC50 (commonly the midpoint of the concentration-response curve, whichever way the signal moves) in assay [3] is 16.6 µM (active); in assay [4], 3.63 µM (active); in assay [7], 160 µM (active).
As for `C=CC(=O)OCCCCCC(C)C`, the compound was classed as inactive in [1], in assay [2], in assay [3], in [5], in assay [19] and in assay [12]. Further, the outcome in assay [13], in assay [15], in assay [6], in assay [9] and in [10] was inactive.
